Inconclusive results are not listed. Calls of active or inactive are those of the source. Calls come from the whole dose curve; as a rule, active = well fitted inhibition curve with a large enough effect; inconclusive = small, poorly fitted or top-dose-only effect; inactive = flat fitted curve, though single readings scatter.
molecular target: Ferritin light chain (Equus caballus) (UniProt P02791); assay: Confirmation Assay for Identification of Novel General Anesthetics; conditions: apoferritin 1-aminoanthracene fluorescence displacement; note: nearly all actives have a fitted effect of over 40% in size
Sequence (P02791 2-175 limits assumed): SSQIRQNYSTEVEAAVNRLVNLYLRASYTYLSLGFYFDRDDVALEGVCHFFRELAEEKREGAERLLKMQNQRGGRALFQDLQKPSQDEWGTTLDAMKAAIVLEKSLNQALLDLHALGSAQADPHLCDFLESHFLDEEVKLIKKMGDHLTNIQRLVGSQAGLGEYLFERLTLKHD
From the text: Anesthetic development has remained a largely empirical process. There are growing concerns about the cognitive effects of known general anesthetics and acceleration of the onset of neurodegenerative disease. The compounds' toxicity and multiple specific binding targets in the mammalian brain [4] has made them less attractive as drug leads. In this assay, a GABAergic mimetic model system, apoferritin and a profluorescent 1-aminoanthracene ligand (1-AMA), was used to construct a competitive binding assay for identification of novel general anesthetics. The assay was validated for 1-AMA using other known anesthetics, such as isoflurane (CID:3763) and propofol (CID: 4943), [6]. This particular BioAssay is a confirmation of followup compounds from primary screen AID:485281.
[1] S.L. Bianchi, T. Tran, C. Liu, S. Lin, Y. Li, J.M. Keller, R.G. Eckenhoff, and M.F. Eckenhoff, Brain and behavior changes in 12-month-old Tg2576 and nontransgenic mice exposed to anesthetics. Neurobiol Aging 29 (2008) 1002-10.
[2] Z. Xie, Y. Dong, U. Maeda, R.D. Moir, W. Xia, D.J. Culley, G. Crosby, and R.E. Tanzi, The inhalation anesthetic isoflurane induces a vicious cycle of apoptosis and amyloid beta-protein accumulation. J Neurosci 27 (2007) 1247-54.
[3] P. Honegger, and J.M. Matthieu, Selective toxicity of the general anesthetic propofol for GABAergic neurons in rat brain cell cultures. J Neurosci Res 45 (1996) 631-6.
[4] M.F. Eckenhoff, K. Chan, and R.G. Eckenhoff, Multiple specific binding targets for inhaled anesthetics in the mammalian brain. J Pharmacol Exp Ther 300 (2002) 172-9.
[5] C.A. Butts, J. Xi, G. Brannigan, A.A. Saad, S.P. Venkatachalan, R.A. Pearce, M.L. Klein, R.G. Eckenhoff, and I.J. Dmochowski, Identification of a fluorescent general anesthetic, 1-aminoanthracene. Proc Natl Acad Sci U S A 106 (2009) 6501-6.
[6] W.A. Lea, J. Xi, A. Jadhav, L. Lu, C.P. Austin, A. Simeonov, and R.G. Eckenhoff, A high-throughput approach for identification of novel general anesthetics. PLoS One 4 (2009) e7150.
Source: NIH Chemical Genomics Center [NCGC]
Assay Submitter: Roderic Eckenhoff, University of Pennsylvania
Screening Center PI: Christopher P. Austin, NIH
Probe Development: NIH Chemical Genomics Center [NCGC]
Three uL of reagents (free 1-AMA (50% saturated solution of 1-aminoanthracene
in PBS) in columns 3, 4 as negative control and 1-AMA/apoferritin mixture (10 uM horse-spleen apoferritin in 50% saturated 1-aminoanthracene in PBS) in columns 1, 2, 5-48) was dispensed into 1536-well Greiner black assay plates. Compounds (23 nL) were transferred via Kalypsys pintool equipped with 1,536-pin array (10 nL slotted pins, V&P Scientific, San Diego, CA). Titration of the positive control, propofol, were delivered via pin transfer from separate control plates to the 2nd column of each assay plate. The starting concentration of the control, dissolved in DMSO, was at 160 mM, followed by two-fold dilution points in duplicate, for a total of 16 concentrations. The plates were incubated for 10 min at room temperature, and then read on an EnVision HTS multilabel reader (Perkin-Elmer, Waltham, MA) (end point read, 3 min/plate) using Fura2 BFP excitation filter (380 nm, bandwidth 10 nm) and fluorescein emission filter (535 nm, bandwidth 25 nm) set. A LANCE/DELFIA dichroic mirror with a cutoff wavelength at 400 nm was used to maximize signal accuracy and strength. Vehicle-only plates, with DMSO being pin-transferred to the entire column 5-48 compound area, were inserted uniformly at the beginning and the end of each library in order to monitor for and record any shifts in the background. Activity was computed as the normalized fluorescence response relative to free 1-AMA and 1-AMA/apoferritin complex values. Concentration-effect relationships were derived by using curve fitting algorithms developed in-house (http://ncgc.nih.gov/pub/openhts/). […]
Potency is the fitted concentration of half-maximal effect.

Potency, active:
O=S(=O)(Nc1ccc2c(c1)CCC2)c1cccs1 17.8 µM
ClC1(Cl)CC1CSc1nc2ccccc2[nH]1 (stereo not given) 15.8 µM
CC(=O)Nc1ccc(C(=O)OCC(=O)NC2CCCCCCC2)cc1 15.8 µM
COc1cccc(CNc2ccc(C)c(Cl)c2)c1 11.2 µM
O=C(COC(=O)c1ccccn1)NC12CC3CC(CC(C3)C1)C2 7.94 µM
O=c1[nH]cnc2sc3c(c12)CCCCC3 15.8 µM
NC(=O)COC(=O)CC12CC3CC(CC(C3)C1)C2 15.8 µM
Cc1cc(C)cc(OCc2nnc(SCC(=O)OC(C)C)o2)c1 12.6 µM
O=C(NC1CCCCC1)N1CCCCCCC1 14.1 µM
COC(=O)c1ccc(/C=N/NC(=O)CC(=O)NC2CCCCC2)cc1 7.08 µM
Cc1ccc(F)c(NC(=O)CCc2ccccc2)c1 15.8 µM
O=C(CN1CCOCC1)Nc1ccc(C2CCCCC2)cc1 31.6 µM
Nc1nc(-c2cc(Cl)cc(Cl)c2OC(F)F)cs1 8.91 µM
CC(NC(=O)c1ccc(Br)o1)C1CC2CCC1C2 (stereo not given) 8.91 µM
O=S(N1CCc2ccccc21)C12CC3CC(CC(C3)C1)C2 (stereo not given) 12.6 µM
Cc1ccc(CNc2ncnc3c2cnn3-c2ccc(C)cc2C)cc1 15.8 µM
CC(C)(Nc1ccccc1)C(=O)c1ccccc1 12.6 µM
O=C(COC(=O)c1cccs1)NCC1CCCCC1 20 µM
Cc1nnc(SCc2ccc(F)cc2Cl)s1 22.4 µM
O=C(COC(=O)c1cccs1)NC12CC3CC(CC(C3)C1)C2 11.2 µM
O=c1cc(C23CC4CC(CC(C4)C2)C3)[nH][nH]1 12.6 µM
Cc1csc(Nc2ccc(Cl)cc2)n1 31.6 µM
Nc1nnc(COc2cccc(C(F)(F)F)c2)s1 15.8 µM
COc1cccc(NC(=O)CN2C(=O)NC(C)(CCC(C)C)C2=O)c1 (stereo not given) 17.8 µM
Nc1nnc(CCC2CCCCC2)s1 10 µM
CC(=O)Nc1ccc(NCc2ccc(C)s2)cc1 17.8 µM
Cc1ccc(-c2ccc(=O)n(CC(=O)NCCc3ccccc3)n2)cc1 6.31 µM
Cn1cc(Br)c(C(=O)NC2C3CC4CC(C3)CC2C4)n1 (stereo not given) 10 µM
CC1CCN(c2nc(-c3ccncc3)nc3ccccc23)CC1 39.8 µM
O=C(NC1CCCCCC1)C(=S)NCc1ccccc1 11.2 µM
O=C(COC(=O)C1=COCCO1)NC1CCCCCCC1 12.6 µM
CC1CCCCC1NC(=O)Cn1nc(-c2ccccc2)ccc1=O (stereo not given) 7.08 µM
CCNc1nc(C23CC4CC(CC(C4)C2)C3)cs1 7.94 µM
Oc1ccc(NCc2cccc(OCc3ccccc3)c2)cc1 15.8 µM
Cc1cc(OC(C)C)c2c(-c3ccccc3)cc(=O)oc2c1 35.5 µM
O=C1C2CC=CCC2C(=O)N1Cc1ccccc1Cl (stereo not given) 7.94 µM
O=C(CN1N=C(c2ccccc2)CCC1=O)NCc1cccs1 17.8 µM
CC1(COc2ccc(CC3SC(=O)NC3=O)cc2)CCCCC1 (stereo not given) 14.1 µM
Cc1cc(C)cc(NC(=O)N2CCCCCCC2)c1 6.31 µM
Cc1ccc(NC(=O)C2COc3ccccc3O2)cc1C (stereo not given) 17.8 µM

Reference: PubChem BioAssay AID489008 (National Center for Advancing Translational Sciences (NCATS), 2010)
